# Source: the supplement of paper PMC8728848
# About 410 targets per protein were measured; listed, in parts, are those with the strongest signals and a random draw of the rest.
# Legend:
# Experiment in all cases: glycan array binding signal (z-score within array); higher = stronger binding
# Conditions in all cases: glycan notation: IUPAC condensed, linker removed
# [1] = biological target: Fuc(a1-2)Gal
# How it was run: (§1)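 Arrays were curated from the Consortium for Functional Glycomics database, 3228 in total, and kept only where the protein sequence was available. Binding is expressed as a within-array Z-score. This score was averaged across arrays of the same protein sequence at different concentrations or buffers and across linkers, and negative values can be read as non-binding.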
# [2] = biological target: Fuc(a1-2)Gal(b1-4)GlcNAc(b1-3)Gal(b1-4)GlcNAc
# How it was run: as §1
# [3] = biological target: Fuc(a1-2)Gal(b1-4)GlcNAc(b1-3)[Fuc(a1-2)Gal(b1-4)GlcNAc(b1-6)]GalNAc
# How it was run: as §1
# [4] = biological target: Fuc(a1-2)[Gal(a1-3)]Gal(b1-3)GlcNAc(b1-3)GalNAc
# How it was run: as §1
# [5] = biological target: Fuc(a1-2)[Gal(a1-3)]Gal(b1-4)GlcNAc(b1-2)Man(a1-3)[Fuc(a1-2)[Gal(a1-3)]Gal(b1-4)GlcNAc(b1-2)Man(a1-6)]Man(b1-4)GlcNAc(b1-4)GlcNAc
# How it was run: as §1
# [6] = biological target: Fuc(a1-2)[Gal(a1-4)]Gal(b1-4)GlcNAc
# How it was run: as §1
# [7] = biological target: Fuc(a1-2)[GalNAc(a1-3)]Gal
# How it was run: as §1
# [8] = biological target: Fuc(a1-2)[GalNAc(a1-3)]Gal(b1-3)GlcNAc(b1-3)GalNAc
# How it was run: as §1
# [9] = biological target: Fuc(a1-2)[GalNAc(a1-3)]Gal(b1-4)GlcNAc(b1-3)Gal(b1-4)GlcNAc
# How it was run: as §1
# [10] = biological target: Fuc(a1-2)[GalNAc(a1-3)]Gal(b1-4)GlcNAc(b1-3)GalNAc
# How it was run: as §1
# [11] = biological target: Fuc(a1-3)GlcNAc
# How it was run: as §1
# [12] = biological target: Fuc(a1-3)[Gal(b1-4)]GlcNAc(b1-2)Man
# How it was run: as §1
# [13] = biological target: Gal(a1-3)Gal(b1-3)GlcNAc(b1-6)GalNAc
# How it was run: as §1
# [14] = biological target: Gal(a1-3)Gal(b1-4)Glc
# How it was run: as §1
# [15] = biological target: Gal(b1-3)Gal
# How it was run: as §1
# [16] = biological target: Gal(b1-3)GalNAc(b1-3)Gal(a1-4)Gal(b1-4)Glc
# How it was run: as §1
# [17] = biological target: Gal(b1-3)GlcNAc(b1-2)Man(a1-3)[Gal(b1-3)GlcNAc(b1-2)Man(a1-6)]Man(b1-4)GlcNAc(b1-4)GlcNAc
# How it was run: as §1
# [18] = biological target: Gal(b1-3)GlcNAc(b1-3)Gal(b1-3)GlcNAc
# How it was run: as §1
# [19] = biological target: Gal(b1-3)GlcNAc(b1-3)Gal(b1-4)GlcNAc(b1-2)[Gal(b1-3)GlcNAc(b1-3)Gal(b1-4)GlcNAc(b1-6)]Man(a1-6)[Gal(b1-3)GlcNAc(b1-3)Gal(b1-4)GlcNAc(b1-2)Man(a1-3)]Man(b1-4)GlcNAc(b1-4)[Fuc(a1-6)]GlcNAc
# How it was run: as §1
# [20] = biological target: Gal(b1-4)GlcNAc(b1-2)Man(a1-3)[Gal(b1-4)GlcNAc(b1-2)Man(a1-6)]Man(b1-4)GlcNAc(b1-4)GlcNAc
# How it was run: as §1
# [21] = biological target: Gal(b1-4)GlcNAc(b1-2)Man(a1-6)[Man(a1-3)]Man(b1-4)GlcNAc(b1-4)GlcNAc
# How it was run: as §1
# [22] = biological target: Gal(b1-4)GlcNAc(b1-2)[Gal(b1-4)GlcNAc(b1-6)]Man(a1-6)[Gal(b1-4)GlcNAc(b1-2)Man(a1-3)]Man(b1-4)GlcNAc(b1-4)GlcNAc
# How it was run: as §1
# [23] = biological target: Gal(b1-4)GlcNAc(b1-3)Gal(b1-4)GlcNAc(b1-2)[Gal(b1-4)GlcNAc(b1-3)Gal(b1-4)GlcNAc(b1-6)]Man(a1-6)[Gal(b1-4)GlcNAc(b1-3)Gal(b1-4)GlcNAc(b1-2)Man(a1-3)]Man(b1-4)GlcNAc(b1-4)GlcNAc
# How it was run: as §1
# [24] = biological target: Gal(b1-4)GlcNAc(b1-3)Gal(b1-4)GlcNAc(b1-3)Gal(b1-4)GlcNAc
# How it was run: as §1
# [25] = biological target: Gal(b1-4)GlcNAc(b1-3)Gal(b1-4)GlcNAc(b1-3)Gal(b1-4)GlcNAc(b1-2)Man(a1-3)[Gal(b1-4)GlcNAc(b1-3)Gal(b1-4)GlcNAc(b1-3)Gal(b1-4)GlcNAc(b1-2)Man(a1-6)]Man(b1-4)GlcNAc(b1-4)GlcNAc
# How it was run: as §1
# [26] = biological target: Gal(b1-4)GlcNAc(b1-3)Gal(b1-4)GlcNAc(b1-3)Gal(b1-4)GlcNAc(b1-3)Gal(b1-4)GlcNAc(b1-2)Man(a1-3)[Gal(b1-4)GlcNAc(b1-3)Gal(b1-4)GlcNAc(b1-3)Gal(b1-4)GlcNAc(b1-3)Gal(b1-4)GlcNAc(b1-2)Man(a1-6)]Man(b1-4)GlcNAc(b1-4)[Fuc(a1-6)]GlcNAc
# How it was run: as §1
# [27] = biological target: Gal(b1-4)GlcNAc(b1-3)Gal(b1-4)GlcNAc(b1-3)Gal(b1-4)GlcNAc(b1-3)Gal(b1-4)GlcNAc(b1-2)[Gal(b1-4)GlcNAc(b1-3)Gal(b1-4)GlcNAc(b1-3)Gal(b1-4)GlcNAc(b1-3)Gal(b1-4)GlcNAc(b1-6)]Man(a1-6)[Gal(b1-4)GlcNAc(b1-3)Gal(b1-4)GlcNAc(b1-3)Gal(b1-4)GlcNAc(b1-3)Gal(b1-4)GlcNAc(b1-2)Man(a1-3)]Man(b1-4)GlcNAc(b1-4)[Fuc(a1-6)]GlcNAc
# How it was run: as §1
# [28] = biological target: Gal(b1-4)GlcNAc(b1-3)Gal(b1-4)GlcNAc(b1-3)Gal(b1-4)GlcNAc(b1-3)Gal(b1-4)GlcNAc(b1-3)Gal(b1-4)GlcNAc(b1-3)Gal(b1-4)GlcNAc(b1-2)Man(a1-3)[Gal(b1-4)GlcNAc(b1-3)Gal(b1-4)GlcNAc(b1-3)Gal(b1-4)GlcNAc(b1-3)Gal(b1-4)GlcNAc(b1-3)Gal(b1-4)GlcNAc(b1-3)Gal(b1-4)GlcNAc(b1-2)Man(a1-6)]Man(b1-4)GlcNAc(b1-4)GlcNAc
# How it was run: as §1
binder,measurement,setting,value
"MtEccB1 (Mycobacterium tuberculosis H37Rv), O69734 (protein) MGLRLTTKVQVSGWRFLLRRLEHAIVRRDTRMFDDPLQFYSRSIALGIVVAVLILAGAALLAYFKPQGKLGGTSLFTDRATNQLYVLLSGQLHPVYNLTSARLVLGNPANPATVKSSELSKLPMGQTVGIPGAPYATPVSAGSTSIWTLCDTVARADSTSPVVQTAVIAMPLEIDASIDPLQSHEAVLVSYQGETWIVTTKGRHAIDLTDRALTSSMGIPVTARPTPISEGMFNALPDMGPWQLPPIPAAGAPNSLGLPDDLVIGSVFQIHTDKGPQYYVVLPDGIAQVNATTAAALRATQAHGLVAPPAMVPSLVVRIAERVYPSPLPDEPLKIVSRPQDPALCWSWQRSAGDQSPQSTVLSGRHLPISPSAMNMGIKQIHGTATVYLDGGKFVALQSPDPRYTESMYYIDPQGVRYGVPNAETAKSLGLSSPQNAPWEIVRLLVDGPVLSKDAALLEHDTLPADPSPRKVPAGASGAP",glycan array binding signal (z-score),[1],-0.548
same,glycan array binding signal (z-score),[2],-0.199
same,glycan array binding signal (z-score),[3],-0.809
same,glycan array binding signal (z-score),[4],0.379
same,glycan array binding signal (z-score),[5],-0.471
same,glycan array binding signal (z-score),[6],-1.08
same,glycan array binding signal (z-score),[7],-0.459
same,glycan array binding signal (z-score),[8],0.901
same,glycan array binding signal (z-score),[9],-1.03
same,glycan array binding signal (z-score),[10],-0.767
same,glycan array binding signal (z-score),[11],-1.29
same,glycan array binding signal (z-score),[12],-0.707
same,glycan array binding signal (z-score),[13],-0.407
same,glycan array binding signal (z-score),[14],0.359
same,glycan array binding signal (z-score),[15],0.485
same,glycan array binding signal (z-score),[16],-0.784
same,glycan array binding signal (z-score),[17],2.58
same,glycan array binding signal (z-score),[18],0.213
same,glycan array binding signal (z-score),[19],1.6
same,glycan array binding signal (z-score),[20],-1.33
same,glycan array binding signal (z-score),[21],2.86
same,glycan array binding signal (z-score),[22],-0.552
same,glycan array binding signal (z-score),[23],2.86
same,glycan array binding signal (z-score),[24],2.06
same,glycan array binding signal (z-score),[25],0.867
same,glycan array binding signal (z-score),[26],1.01
same,glycan array binding signal (z-score),[27],1.93
same,glycan array binding signal (z-score),[28],2.86
